# From PubChem BioAssay
# Inconclusive results are not listed. Activity calls are given as the source filed them.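 How the source made its calls, unless noted: active means response below a set limit, under 55% cells CD8-positive and vesicle-bound, and CD8 cells' 90th-percentile brightness under 279; inactive means the rest.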
# Tests used:
# [1] = yeast TOR pathway RPL19A-GFP modulators, primary screen, cell-based, S. cerevisiae, multiplex flow cytometry (AID 1862; in the data active means percent of DMSO control GFP below about 86%;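 further: lower values mimic rapamycin by blocking the RPL19A rise seen in DMSO cells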); settings: S. cerevisiae RPL19A-GFP strain, flow cytometry fluorescence, 3 h; at 10 µM; stronger effect = lower value
# [2] = modulators of MEP2-GFP levels in yeast, primary screen, S. cerevisiae, multiplex flow cytometry (AID 1867;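 active means GFP response, as percent of the DMSO control, above the screen-wide mean plus 3 SD, about 139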;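 further: median GFP channel fluorescence of barcode-gated MEP2-GFP cells measured by flow cytometry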); settings: S. cerevisiae MEP2-GFP strain, 3 h, at 10 µM, stronger effect = higher value, 100% means same as DMSO wells
# [3] = modulators of CIT2-GFP expression in yeast, primary screen, S. cerevisiae, GFP fusion, multiplex flow cytometry (AID 1870;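 active means percent response above a set limit, the screen-wide mean plus 3 SD, cut at about 130% in these data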;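 further: barcoded CIT2-GFP strain pooled with four other GFP strains with rapamycin as positive control; median GFP fluorescence per well over plate mean of DMSO wells so 100% = DMSO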); settings: 3 h, at 10 µM, stronger effect = higher value
# [4] = modulators of LAP4-GFP expression in yeast, primary screen, S. cerevisiae, multiplex flow cytometry (AID 1873;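 active means GFP signal, as percent of the solvent control, above the screen mean plus 3 SD, about 149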); settings: 3 h, at 10 µM, stronger effect = higher value
# [5] = modulators of AGP1-GFP expression in yeast TOR pathway, primary screen, cell-based, multiplex flow cytometry, S. cerevisiae (AID 1887;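 active means GFP signal above the screen-wide mean plus 3 SD, that is over about 124.5% of the solvent control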;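 further: AGP1-GFP fusion strain of S. cerevisiae within a five-strain barcoded multiplex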); settings: 3 h, at 10 µM, stronger effect = higher value
# [6] = inhibitors of CD8+ T cell-vesicle binding, pilot screen, LFA-1/ICAM-1 modulator project, MLPCN validation set, flow cytometry (AID 2523); settings: 2C mouse CD8+ T cells, at 7 µM, stronger effect = lower value; double positive events: measured here: CD8+/vesicle+ event percentage;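 on vesicle binding response: mean PE anti-B7-1 fluorescence of CD8+ cells relative to row control; 100% = QL9-loaded vesicles with DMSO vehicle in the same plate row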
# [7] = target: Integrin beta-1 (Homo sapiens) + Integrin alpha-4 (Homo sapiens) (UniProt P13612+P05556); assay: inhibition of HUTS-21 binding to VLA-4, pilot screen, VLA-4 allosteric modulator project, U937 cells, HUTS-21 mAb, flow cytometry, validation set (AID 2674;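 active means inhibition above 50%, about 3 SD of the validation set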;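 further: antibody binding induced by the VLA-4 ligand LDV present at three times its Kd; 0% = LDV ligand with antibody and no compound and 100% = antibody without LDV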); settings: HUTS-21 LIBS mAb binding, at 6.7 µM, stronger effect = higher value, binding induced by LDV ligand
# Sequence of Integrin beta-1 (Homo sapiens) + Integrin alpha-4 (Homo sapiens) (P05556 whole entry, looked up): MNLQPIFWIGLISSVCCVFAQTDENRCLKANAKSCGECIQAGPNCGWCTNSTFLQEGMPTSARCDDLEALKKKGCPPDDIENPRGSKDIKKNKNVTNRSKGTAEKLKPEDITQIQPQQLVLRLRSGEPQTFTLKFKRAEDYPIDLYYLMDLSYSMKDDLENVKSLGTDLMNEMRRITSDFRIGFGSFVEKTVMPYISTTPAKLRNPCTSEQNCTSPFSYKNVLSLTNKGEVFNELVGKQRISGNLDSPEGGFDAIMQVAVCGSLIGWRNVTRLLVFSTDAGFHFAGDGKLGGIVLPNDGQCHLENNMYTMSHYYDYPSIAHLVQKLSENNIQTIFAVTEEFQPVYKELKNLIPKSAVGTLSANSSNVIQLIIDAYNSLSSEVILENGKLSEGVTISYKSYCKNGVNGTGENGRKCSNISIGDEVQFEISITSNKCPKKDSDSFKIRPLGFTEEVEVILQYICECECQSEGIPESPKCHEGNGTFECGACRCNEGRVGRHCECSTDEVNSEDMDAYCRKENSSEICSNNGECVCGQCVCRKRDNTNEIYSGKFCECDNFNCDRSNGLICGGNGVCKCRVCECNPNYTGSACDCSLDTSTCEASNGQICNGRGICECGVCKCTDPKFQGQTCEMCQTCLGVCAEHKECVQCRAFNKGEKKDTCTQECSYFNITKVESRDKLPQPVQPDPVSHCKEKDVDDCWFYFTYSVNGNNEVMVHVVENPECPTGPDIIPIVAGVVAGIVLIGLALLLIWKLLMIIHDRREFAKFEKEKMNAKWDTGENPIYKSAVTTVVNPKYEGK
# Sequence of Integrin beta-1 (Homo sapiens) + Integrin alpha-4 (Homo sapiens) (P13612 whole entry, looked up): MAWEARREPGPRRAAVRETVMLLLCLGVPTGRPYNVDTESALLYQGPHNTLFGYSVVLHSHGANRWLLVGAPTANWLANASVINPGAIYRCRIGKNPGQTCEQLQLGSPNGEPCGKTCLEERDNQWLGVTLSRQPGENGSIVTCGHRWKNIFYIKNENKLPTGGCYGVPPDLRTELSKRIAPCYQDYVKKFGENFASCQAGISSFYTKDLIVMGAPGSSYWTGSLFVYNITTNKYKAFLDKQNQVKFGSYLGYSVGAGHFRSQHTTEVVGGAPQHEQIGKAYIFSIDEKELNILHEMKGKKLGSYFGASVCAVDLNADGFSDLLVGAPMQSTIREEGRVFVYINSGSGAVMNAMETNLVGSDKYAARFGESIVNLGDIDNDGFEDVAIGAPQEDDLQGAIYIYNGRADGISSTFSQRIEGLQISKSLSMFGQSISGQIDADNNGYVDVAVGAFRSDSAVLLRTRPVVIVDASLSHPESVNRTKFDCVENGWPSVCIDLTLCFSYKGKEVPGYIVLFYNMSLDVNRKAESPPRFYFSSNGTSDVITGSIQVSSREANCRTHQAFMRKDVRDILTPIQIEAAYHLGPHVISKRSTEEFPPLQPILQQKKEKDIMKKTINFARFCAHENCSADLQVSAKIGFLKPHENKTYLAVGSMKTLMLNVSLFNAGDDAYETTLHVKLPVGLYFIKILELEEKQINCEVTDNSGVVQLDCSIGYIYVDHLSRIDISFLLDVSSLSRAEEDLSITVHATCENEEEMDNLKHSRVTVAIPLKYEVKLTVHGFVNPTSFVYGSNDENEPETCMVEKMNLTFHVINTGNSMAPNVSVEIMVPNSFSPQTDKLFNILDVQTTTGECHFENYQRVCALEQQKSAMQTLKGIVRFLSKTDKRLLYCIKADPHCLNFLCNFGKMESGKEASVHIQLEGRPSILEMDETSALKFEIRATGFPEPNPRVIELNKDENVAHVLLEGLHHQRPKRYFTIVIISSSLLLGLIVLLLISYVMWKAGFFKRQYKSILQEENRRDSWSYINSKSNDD
# [8] = superoxide lowering in aged yeast cells, pilot screen, validation compound set (AID 2706;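 active means superoxide response below 65% of plate, a cut near 3 SD across the whole screen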;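 further: yeast exposed to compound for one week at 30 degrees C before staining; 100% = mean of all compound wells on the same plate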); settings: S. cerevisiae aging, superoxide DHE fluorescence; at 10 µM, stronger effect = lower value
# [9] = target: Beta-adrenergic receptor kinase 1 (Homo sapiens) (UniProt P25098); assay: GRK2 binders displacing RNA aptamer, biochemical, validation, human GRK2, bead flow cytometry (AID 488806;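 active means aptamer binding inhibition above 30%, about 3 SD of noise from non-fluorescent compounds; inactive means inhibition at or below 30%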); settings: bead-bound GRK2, FAM-aptamer displacement, at 10 µM, stronger effect = higher value
# Sequence of Beta-adrenergic receptor kinase 1 (Homo sapiens) (P25098 whole entry, looked up): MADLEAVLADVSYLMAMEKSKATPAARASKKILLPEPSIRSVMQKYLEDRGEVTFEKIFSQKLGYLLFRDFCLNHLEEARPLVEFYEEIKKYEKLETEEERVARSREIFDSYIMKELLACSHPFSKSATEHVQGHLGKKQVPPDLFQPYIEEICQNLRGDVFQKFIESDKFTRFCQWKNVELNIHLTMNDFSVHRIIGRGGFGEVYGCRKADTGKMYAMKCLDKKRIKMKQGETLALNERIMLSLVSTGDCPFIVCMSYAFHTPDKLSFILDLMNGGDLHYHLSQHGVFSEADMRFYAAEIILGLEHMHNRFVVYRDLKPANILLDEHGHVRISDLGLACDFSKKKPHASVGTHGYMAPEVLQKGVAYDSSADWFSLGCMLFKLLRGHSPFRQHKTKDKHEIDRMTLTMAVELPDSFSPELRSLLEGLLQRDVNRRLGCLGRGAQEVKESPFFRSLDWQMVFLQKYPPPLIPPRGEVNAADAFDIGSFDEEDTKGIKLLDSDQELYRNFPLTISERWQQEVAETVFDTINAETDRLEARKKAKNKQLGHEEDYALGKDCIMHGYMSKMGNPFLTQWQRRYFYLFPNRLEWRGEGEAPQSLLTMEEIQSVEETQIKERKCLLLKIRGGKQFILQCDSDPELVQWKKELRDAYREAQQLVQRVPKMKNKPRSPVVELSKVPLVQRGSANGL
# [10] = target: AP-2 complex subunit beta (Homo sapiens) (UniProt P63010); assay: inhibitors of arrestin peptide binding to AP2, pilot screen, biochemical, validation set, GST-AP2 beads, flow cytometry (AID 504541;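 active means inhibition above 54%, about 3 SD of non-fluorescent compounds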;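 further: AP2 carries R879A mutation and is captured from E. coli lysate; bead-bound FITC arrestin peptide fluorescence measuring arrestin peptide binding to AP2; 0% = DMSO wells and 100% = excess unlabeled arrestin peptide control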); settings: FITC arrestin peptide, at 10 µM, stronger effect = higher value, AP2 beta2 appendage fragment, R879A mutant
# Sequence of AP-2 complex subunit beta (Homo sapiens) (P63010 whole entry, looked up, the tested form may be a part, one chain of several): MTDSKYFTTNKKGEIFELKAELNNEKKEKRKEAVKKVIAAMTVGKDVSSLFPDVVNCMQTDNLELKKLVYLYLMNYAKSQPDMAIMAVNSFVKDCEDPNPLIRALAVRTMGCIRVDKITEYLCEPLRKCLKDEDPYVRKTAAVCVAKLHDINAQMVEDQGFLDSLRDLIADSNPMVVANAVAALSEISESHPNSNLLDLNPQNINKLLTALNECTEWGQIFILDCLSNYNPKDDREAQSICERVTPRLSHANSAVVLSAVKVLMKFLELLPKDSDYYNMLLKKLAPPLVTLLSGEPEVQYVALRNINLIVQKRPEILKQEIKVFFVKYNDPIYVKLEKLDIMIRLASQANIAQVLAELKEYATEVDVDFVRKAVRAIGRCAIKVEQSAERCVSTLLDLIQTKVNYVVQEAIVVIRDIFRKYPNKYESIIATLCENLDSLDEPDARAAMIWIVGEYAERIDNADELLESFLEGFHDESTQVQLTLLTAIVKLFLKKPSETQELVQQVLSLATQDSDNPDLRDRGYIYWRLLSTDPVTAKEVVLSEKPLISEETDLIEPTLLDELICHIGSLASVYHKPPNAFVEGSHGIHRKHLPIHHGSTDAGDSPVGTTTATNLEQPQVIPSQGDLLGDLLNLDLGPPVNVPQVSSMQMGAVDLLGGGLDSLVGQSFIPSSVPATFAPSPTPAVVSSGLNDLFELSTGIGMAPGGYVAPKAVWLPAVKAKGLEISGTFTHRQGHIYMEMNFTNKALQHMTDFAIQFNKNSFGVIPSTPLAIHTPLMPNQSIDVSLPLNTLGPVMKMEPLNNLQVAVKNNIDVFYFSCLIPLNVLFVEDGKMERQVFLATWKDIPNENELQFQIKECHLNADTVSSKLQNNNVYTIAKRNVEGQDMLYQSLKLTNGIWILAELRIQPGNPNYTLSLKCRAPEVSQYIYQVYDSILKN
# [11] = yeast V-ATPase proton transport modulators, S. cerevisiae, pHLuorin, HTS validation (AID 504600; in the data active means response above about 15%;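 further: plate controls were DMSO for no effect and reference compound for full effect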); settings: S. cerevisiae pHLuorin cytosolic pH, at 10 µM, stronger effect = higher value
# [12] = tested on: anti-desmoglein-3 scFv antibody binding to human DSG3; assay: inhibitors of anti-DSG3 scFv binding to DSG3, pilot screen, biochemical, validation compound set, bead-based, flow cytometry (AID 588368;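 active means binding below the plate cutoff, the plate median minus 3 SD, with a reading above zero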;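 further: signal is the median channel fluorescence of bead-bound GFP antibody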); settings: Protein G beads, DSG3-Fc, scFv-GFP binding, at 10 µM, stronger effect = lower value
# [13] = inhibitors of fungal efflux pumps CDR1, CDR2, MDR1, pilot screen, validation compound set, multiplex, phenotypic (AID 588506;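 active means efflux inhibition above 0.42, the validation set average plus 4 SD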;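 further: Nile Red retained in cells so higher fluorescence means more efflux inhibition; 0 = negative control wells and 1 = enniatin B 25 µM full block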); settings: S. cerevisiae pump-expressing triplex, Nile Red efflux flow cytometry; at 10 µM; stronger effect = higher value; the pumps come from Candida albicans
# [14] = target: ATP-binding cassette sub-family B member 6 (Homo sapiens) (UniProt Q9NP58); assay: ABCB6 transporter inhibitors, pilot screen, K562-ABCB6 cells, flow cytometry, validation set (AID 588550;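 active means inhibition above the screen-wide mean plus 3 SD, about 51%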;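 further: 0% = DMSO wells and 100% = benzethonium chloride 70 µM positive control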); settings: K562-ABCB6 porphyrin accumulation, 1 h, at 10 µM, stronger effect = higher value
# Sequence of ATP-binding cassette sub-family B member 6 (Homo sapiens) (Q9NP58 whole entry, looked up): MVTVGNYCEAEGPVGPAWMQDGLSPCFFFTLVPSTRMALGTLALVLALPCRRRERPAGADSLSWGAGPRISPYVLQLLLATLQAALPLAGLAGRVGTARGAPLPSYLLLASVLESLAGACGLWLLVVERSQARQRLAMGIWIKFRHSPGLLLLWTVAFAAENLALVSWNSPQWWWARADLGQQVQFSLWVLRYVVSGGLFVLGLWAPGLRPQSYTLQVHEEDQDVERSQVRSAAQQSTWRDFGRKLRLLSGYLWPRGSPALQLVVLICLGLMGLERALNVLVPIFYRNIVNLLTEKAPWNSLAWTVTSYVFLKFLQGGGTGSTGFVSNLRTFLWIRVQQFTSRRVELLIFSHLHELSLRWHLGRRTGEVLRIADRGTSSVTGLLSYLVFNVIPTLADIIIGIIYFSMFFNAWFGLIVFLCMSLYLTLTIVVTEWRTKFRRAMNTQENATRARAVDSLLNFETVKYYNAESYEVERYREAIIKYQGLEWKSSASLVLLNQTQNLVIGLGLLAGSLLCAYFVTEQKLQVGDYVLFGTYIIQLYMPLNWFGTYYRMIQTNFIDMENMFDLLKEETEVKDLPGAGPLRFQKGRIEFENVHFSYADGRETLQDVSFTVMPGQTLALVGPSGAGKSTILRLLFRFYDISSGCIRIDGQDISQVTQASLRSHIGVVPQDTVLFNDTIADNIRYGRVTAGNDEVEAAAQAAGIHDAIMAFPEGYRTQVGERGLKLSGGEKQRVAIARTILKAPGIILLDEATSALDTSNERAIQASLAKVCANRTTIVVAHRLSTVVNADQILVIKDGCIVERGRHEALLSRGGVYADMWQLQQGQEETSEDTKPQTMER
# [15] = promoters of myeloid differentiation in arrested cells, primary screen, cell-based, GFP/MAC1 double positive, flow cytometry, validation set (AID 588685;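 active means differentiation response of at least 50%, scaled between solvent and reference control, from cells with both markers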;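 further: compound exposure lasts four days before antibody staining and flow analysis; 0% = DMSO wells and 100% = 5 µM fulvestrant positive control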); settings: ER-HoxA9 marrow cells, stronger effect = higher value, normalized: vehicle 0, fulvestrant 100
SMILES,percent of DMSO control GFP [1],GFP response vs DMSO [2],percent response of DMSO control [3],GFP response vs DMSO [4],"GFP response, % of DMSO [5]",double positive events [6],vesicle binding response [6],inhibition [7],superoxide response (% of plate) [8],aptamer binding inhibition [9],inhibition [10],response [11],binding (% of control) [12],efflux inhibition (fraction of control) [13],inhibition [14],differentiation response [15]
Nc1ccc(S(=O)(=O)c2ccc(N)cc2)cc1,100% (inactive),102% (inactive),93% (inactive),103% (inactive),99.3% (inactive),63.7%,142% (inactive),8.15% (inactive),97.8% (inactive),0% (inactive),2.16% (inactive),-1.03% (inactive),100% (inactive),0.14 (inactive),5% (inactive),-5.05% (inactive)
CC1(C)OC2OC(C(=O)N/N=C/c3ccccc3F)C3OC(C)(C)OC3C2O1 (stereo not given),100% (inactive),106% (inactive),97.9% (inactive),101% (inactive),101% (inactive),53.1%,164% (inactive),12.8% (inactive),103% (inactive),1% (inactive),0.54% (inactive),1.25% (inactive),96.5% (inactive),0.52 (active),9% (inactive),-13.1% (inactive)
COc1ccc(CC(=O)c2c(O)cc(O)cc2O)cc1OC,103% (inactive),110% (inactive),98.8% (inactive),101% (inactive),97.5% (inactive),58.4%,171% (inactive),1.62% (inactive),102% (inactive),1% (inactive),49.5% (inactive),-6.13% (inactive),100% (inactive),0.18 (inactive),3% (inactive),27.2% (inactive)
CCOC(=O)C1=C(N)Oc2c(oc(CO)cc2=O)C1c1ccc(F)c(F)c1 (stereo not given),99.1% (inactive),101% (inactive),99.8% (inactive),94.3% (inactive),97.3% (inactive),56.7%,213% (inactive),9.09% (inactive),98% (inactive),1% (inactive),42.8% (inactive),-11.2% (inactive),104% (inactive),0.03 (inactive),2% (inactive),-18% (inactive)
COc1ccc(C2C(=O)c3ccccc3C2=O)cc1,97.8% (inactive),101% (inactive),102% (inactive),111% (inactive),94.8% (inactive),55.9%,198% (inactive),0.69% (inactive),96.8% (inactive),1% (inactive),-15.3% (inactive),-9.82% (inactive),95.6% (inactive),-0.24 (inactive),4% (inactive),-18% (inactive)
CC(COc1ccccc1)NC(C)C(O)c1ccc(O)cc1 (stereo not given),104% (inactive),101% (inactive),111% (inactive),103% (inactive),108% (inactive),55.7%,203% (inactive),-496% (inactive),107% (inactive),-1% (inactive),37.9% (inactive),-3.92% (inactive),100% (inactive),-0.05 (inactive),9% (inactive),-19.6% (inactive)
O=c1c(-c2ccc3c(c2)OCCO3)coc2cc(OC3OC(CO)C(O)C(O)C3O)ccc12 (stereo not given),103% (inactive),101% (inactive),106% (inactive),90.3% (inactive),103% (inactive),63.1%,127% (inactive),1.62% (inactive),93.4% (inactive),6% (inactive),-2.44% (inactive),-2.72% (inactive),102% (inactive),-0.28 (inactive),8% (inactive),-14.7% (inactive)
CC(O)Cn1cnc2c1c(=O)n(C)c(=O)n2C (stereo not given),95.1% (inactive),93.8% (inactive),111% (inactive),94.3% (inactive),98.7% (inactive),50%,150% (inactive),4.42% (inactive),105% (inactive),0% (inactive),-14.4% (inactive),0.41% (inactive),101% (inactive),-0.24 (inactive),4% (inactive),-14.7% (inactive)
O=C1N=c2ccccc2=C1c1[nH]c(=S)[nH]c1O,98.8% (inactive),96.9% (inactive),106% (inactive),81.3% (inactive),99.6% (inactive),56.8%,181% (inactive),2.56% (inactive),98.7% (inactive),-2% (inactive),2.65% (inactive),3.63% (inactive),98% (inactive),-0.12 (inactive),8% (inactive),-19.6% (inactive)
Clc1ccc(OCCCN2CCCCC2)c(Br)c1,105% (inactive),95.9% (inactive),112% (inactive),88.3% (inactive),98.7% (inactive),57.1%,202% (inactive),4.42% (inactive),88.5% (inactive),-2% (inactive),-6.22% (inactive),0.07% (inactive),103% (inactive),-0.35 (inactive),7% (inactive),0% (inactive)
